According to the supplement of paper PMC6555819:

Experiments:
Test in all cases: PBM binding z-score (relative to random genomic background probes); higher = stronger binding; sequences stand for … in GC…GCGATTGACAGCGTAGAATGAAGG
[1] = tested on: FXR:RXRa (NR concentration 270 nM, RXRa partner concentration 90 nM)
Method in brief: (§1)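 Each nuclear receptor dimer, without ligand, was incubated for 1 h on custom Agilent 4×180K protein-binding microarrays. Binding was detected with antibodies against each partner (one per run), and scanned fluorescence was regression-normalized. The binding z-scores are referenced to random human genomic background probes.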

[2] = tested on: LXRa:RXRa (NR concentration 270 nM, RXRa partner concentration 90 nM)
Method in brief: as §1

[3] = tested on: LXRa homodimer (NR concentration 270 nM)
Method in brief: as §1

[4] = tested on: LXRb:RXRa (NR concentration 270 nM, RXRa partner concentration 90 nM)
Method in brief: as §1

[5] = tested on: LXRb homodimer (NR concentration 270 nM)
Method in brief: as §1

[6] = tested on: PPARa:RXRa (NR concentration 270 nM, RXRa partner concentration 90 nM)
Method in brief: as §1

[7] = tested on: PPARg:RXRa (NR concentration 180 nM, RXRa partner concentration 90 nM)
Method in brief: as §1

[8] = tested on: PPARg:RXRa 270nM:90nM, anti-RXR (NR concentration 270 nM, RXRa partner concentration 90 nM)
Method in brief: as §1

[9] = tested on: PPARg:RXRa 30nM:10nM, anti-RXR (NR concentration 30 nM, RXRa partner concentration 10 nM)
Method in brief: as §1

[10] = tested on: PPARg:RXRa 90nM:30nM, anti-RXR (NR concentration 90 nM, RXRa partner concentration 30 nM)
Method in brief: as §1

[11] = tested on: PPARg:RXRa DBDmut IVT, anti-RXR (DBD mutation: RXRa K156A/R161A, NR concentration 270 nM, RXRa partner concentration 90 nM)
Method in brief: as §1

[12] = tested on: PPARg:RXRa IVT, anti-PPARg (NR concentration 270 nM, RXRa partner concentration 90 nM)
Method in brief: as §1

[13] = tested on: PPARg DBDmut:RXRa IVT, anti-PPARg (DBD mutation: PPARg1 K132A/R137A, NR concentration 270 nM, RXRa partner concentration 90 nM)
Method in brief: as §1

[14] = tested on: PPARg DBDmut IVT, anti-PPARg (DBD mutation: PPARg1 K132A/R137A, NR concentration 270 nM)
Method in brief: as §1

[15] = tested on: PPARg homodimer (NR concentration 180 nM)
Method in brief: as §1

[16] = tested on: PXR:RXRa (NR concentration 270 nM, RXRa partner concentration 90 nM)
Method in brief: as §1

[17] = tested on: PXR homodimer (NR concentration 270 nM)
Method in brief: as §1

[18] = tested on: RARa:RXR (NR concentration 270 nM, RXRa partner concentration 90 nM)
Method in brief: as §1

[19] = tested on: RARa homodimer (NR concentration 270 nM)
Method in brief: as §1

[20] = tested on: RARb:RXRa (NR concentration 270 nM, RXRa partner concentration 90 nM)
Method in brief: as §1

| Sequence | PBM binding z-score [1] | PBM binding z-score [2] | PBM binding z-score [3] | PBM binding z-score [4] | PBM binding z-score [5] | PBM binding z-score [6] | PBM binding z-score [7] | PBM binding z-score [8] | PBM binding z-score [9] | PBM binding z-score [10] | PBM binding z-score [11] | PBM binding z-score [12] | PBM binding z-score [13] | PBM binding z-score [14] | PBM binding z-score [15] | PBM binding z-score [16] | PBM binding z-score [17] | PBM binding z-score [18] | PBM binding z-score [19] | PBM binding z-score [20] |
| --- | --- | --- | --- | --- | --- | --- | --- | --- | --- | --- | --- | --- | --- | --- | --- | --- | --- | --- | --- | --- |
| GGAACCAGGGCAAAGTTGATAGCATCTGTCGACG | 0.769 | 0.723 | -0.0781 | 0.931 | 0.32 | 4.38 | 7.33 | 7.61 | 6.29 | 7.86 | 4.31 | 4.92 | 0.131 | 1.82 | 1.1 | 0.754 | 0.639 | 0.798 | 0.36 | 2.22 |
| TCTGGGAGGACACGAAAGGTCAGAGCTCGACATC | 3.35 | 4.18 | 3.31 | 3.11 | 0.345 | 3.51 | 1.49 | 2.81 | 1.88 | 2.34 | 1.27 | 1.89 | 0.0227 | -0.425 | 2.76 | 4.23 | 0.802 | 4.77 | 1.17 | 4.34 |
| ATCTCTAGGTCACAAGTTCAGTGAAAGAGAGGAC | 3.91 | 4.68 | 3.14 | 3.08 | 2.24 | 4.35 | 6.67 | 5.95 | 3.16 | 5.39 | 6.82 | 6.99 | 2.94 | 2.5 | 2.82 | 3.7 | 2.65 | 3.86 | 1.69 | 4.5 |
| TAATATAGGTAAAAGGTGAAAGTCGGTGTGGTAA | 1.84 | 2.01 | 0.364 | 2.04 | 0.134 | 6.16 | 10.5 | 9.06 | 9.53 | 10.1 | 7.05 | 6.22 | 2.17 | 1.62 | 2.02 | 1.8 | 0.982 | 3.16 | 1.75 | 1.94 |
| ATCTCTAGGTAAAAGTTTAGTGAATCCCGAGGAT | 0.336 | 0.276 | 0.317 | 0.0669 | 1.09 | 2.34 | 3.7 | 4.99 | 2.89 | 5.11 | 2.01 | 2.09 | 0.984 | 0.97 | 0.897 | 0.34 | 0.253 | 0.103 | 0.693 | 0.667 |
| TCTCGGAGGAAACGAAGGTCAGAGCTTTCCAGAG | 0.418 | 0.556 | -0.0873 | 1.02 | -1.15 | 1.72 | -0.151 | 1.19 | 1.74 | 1.39 | 0.867 | -0.0763 | -1.61 | -1.24 | 0.766 | 0.848 | -0.378 | 1.7 | -0.763 | 2.03 |
| AATACAGGGTCATAGTAGGCCAGAGTACGCACAG | 7.09 | 6.14 | 2.31 | 4.62 | 1.5 | 5.82 | 6.42 | 5.33 | 2.62 | 4.34 | 2.62 | 4.56 | 1.47 | 2.3 | 2.67 | 4.36 | 0.689 | 4.7 | 0.787 | 4.05 |
